Laboratory results as given in PubChem BioAssay (NCI).
Where “and” joins values, the source holds several entries; their conditions need not be identical. Equal values may be shown once. About 83,000 compounds went through this panel and 20% of them were active in at least one assay; those are over-represented in the sample as a whole.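 Cell lines were cultured in 96-well plates, exposed to a single compound concentration, and assessed for percent growth 48 hours later.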 Calls of active or inactive are those of the source. How the source made its calls: active means growth percent below 10; inactive means the rest.

Legend:
Test in all cases: NCI-60 one-dose screen, 48 h (100 = growth as untreated, 0 = no growth, -100 = all killed)
[1] = tested on: HCT-15 colon
[2] = tested on: HT29 colon
[3] = tested on: SNB-75 CNS
[4] = tested on: SNB-19 CNS
[5] = tested on: U251 CNS
[6] = tested on: PC-3 prostate
[7] = tested on: SK-MEL-5 melanoma
[8] = tested on: UACC-62 melanoma
[9] = tested on: LOX IMVI melanoma
[10] = tested on: SK-MEL-28 melanoma

Measured: growth

COC(=O)c1nc(=S)[nH]c(C(=O)OC)c1C(=O)c1ccc(OC)cc1
inactive: [1]; 10 µM unless noted 100% | [2]; 10 µM unless noted 106% | [3]; 10 µM unless noted 101% | [4]; 10 µM unless noted 101% | [5]; 10 µM unless noted 108% | [6]; 10 µM unless noted 93% | [7]; 10 µM unless noted 97.3% | [8]; 10 µM unless noted 95.9% | [9]; 10 µM unless noted 94.8% | [10]; 10 µM unless noted 109%

Nc1c(S(=O)(=O)O)cc(Br)c2c1C(=O)c1ccccc1C2=O
inactive: [1]; 10 µM unless noted 107% and 114% | [2]; 10 µM unless noted 100% and 108% | [3]; 10 µM unless noted 86.7% and 90.7% | [4]; 10 µM unless noted 111% and 107% | [5]; 10 µM unless noted 102% and 105% | [6]; 10 µM unless noted 92% and 84.9% | [7]; 10 µM unless noted 99.6% and 90.8% | [8]; 10 µM unless noted 108% and 104% | [9]; 10 µM unless noted 102% and 103% | [10]; 10 µM unless noted 109% and 113%

Cc1cc2ccccc2c2cc3ccccc3cc12
inactive: [1]; 10 µM unless noted 82.4% | [2]; 10 µM unless noted 88.3% | [3]; 10 µM unless noted 100% | [4]; 10 µM unless noted 105% | [5]; 10 µM unless noted 102% | [6]; 10 µM unless noted 90.8% | [7]; 10 µM unless noted 89.8% | [8]; 10 µM unless noted 87.8% | [9]; 10 µM unless noted 95.4% | [10]; 10 µM unless noted 107%

O=C(c1ccc(Cl)cc1)C1C(c2ccccc2)C1[N+](=O)[O-] (centres undefined)
inactive: [1]; 10 µM unless noted 102% | [2]; 10 µM unless noted 97.2% | [3]; 10 µM unless noted 106% | [4]; 10 µM unless noted 97.1% | [5]; 10 µM unless noted 89.9% | [6]; 10 µM unless noted 90.5% | [7]; 10 µM unless noted 96.9% | [8]; 10 µM unless noted 91.1% | [9]; 10 µM unless noted 95.2% | [10]; 10 µM unless noted 111%

S=c1nc[nH]c2nc[nH]c12
inactive: [1]; 10 µM 39.1% | [1]; 50 µM 15.6% | [2]; 10 µM 41.7% | [2]; 50 µM 14.3% | [3]; 10 µM 55.9% | [3]; 50 µM 43.7% | [4]; 10 µM 96.3% | [4]; 50 µM 91.6% | [5]; 10 µM 51.5% | [5]; 50 µM 36.8% | [6]; 10 µM 53.5% | [6]; 50 µM 43.2% | [7]; 10 µM 61.8% | [7]; 50 µM 12.8% | [8]; 10 µM 15.8% | [8]; 50 µM 19.8% | [10]; 10 µM 114% | [10]; 50 µM 75.6%
active: [9]; 10 µM 9.56% | [9]; 50 µM 6.96%
15.6% (inactive) and 1.72% (active): [8]; 750 µM

COC1C(OC(N)=O)C(O)C(Oc2ccc3c(O)c(NC(=O)c4ccc(O)c(CC=C(C)C)c4)c(=O)oc3c2C)OC1(C)C (centres undefined)
inactive: [1]; 10 µM unless noted 23.6% and 96% | [2]; 10 µM unless noted 105% and 110% | [3]; 10 µM unless noted 28.8% and 77.2% | [4]; 10 µM unless noted 101% and 92.7% | [5]; 10 µM unless noted 42.5% and 101% | [6]; 10 µM unless noted 90.6% and 93.8% | [7]; 10 µM unless noted 103% and 98.2% | [8]; 10 µM unless noted 103% and 97.9% | [9]; 10 µM unless noted 99.7% and 98.4% | [10]; 10 µM unless noted 108%

CS/C(=C\c1ccc(C(=O)c2ccc(C)cc2)n1C)S(C)=O (centres undefined)
inactive: [1]; 10 µM 87.6% | [1]; 100 µM 55.1% | [2]; 10 µM 94% | [2]; 100 µM 81.2% | [3]; 10 µM 96.1% | [3]; 100 µM 100% | [4]; 10 µM 91.3% | [4]; 100 µM 77.5% | [5]; 10 µM unless noted 74.7% [100 µM] | [6]; 10 µM 76.6% | [6]; 100 µM 71.1% | [7]; 10 µM 81.2% | [7]; 100 µM 36.5% | [8]; 10 µM 83.3% | [8]; 100 µM 61.4% | [9]; 10 µM unless noted 99.4% | [10]; 10 µM 84.7% | [10]; 100 µM 74.9%

CCCC(=O)OCC(COC(=O)CCC)OC(=O)CCC
inactive: [1]; 10 µM unless noted 106% | [2]; 10 µM unless noted 102% | [3]; 10 µM unless noted 93.5% | [4]; 10 µM unless noted 97.6% | [5]; 10 µM unless noted 88.3% | [6]; 10 µM unless noted 85.4% | [7]; 10 µM unless noted 98.5% | [8]; 10 µM unless noted 89.9% | [9]; 10 µM unless noted 101% | [10]; 10 µM unless noted 108%

NC(=O)Cc1nc(O)cc(=O)[nH]1
inactive: [1]; 10 µM unless noted 96.9% | [2]; 10 µM unless noted 93.2% | [3]; 10 µM unless noted 88.1% | [4]; 10 µM unless noted 96.9% | [5]; 10 µM unless noted 89.4% | [6]; 10 µM unless noted 76.2% | [7]; 10 µM unless noted 104% | [8]; 10 µM unless noted 98% | [9]; 10 µM unless noted 105% | [10]; 10 µM unless noted 113%

C(#CCN1CCOCC1)CCCN1CCOCC1
inactive: [1]; 10 µM unless noted 91% and 99.6% | [2]; 10 µM unless noted 106% and 105% | [3]; 10 µM unless noted 83.7% and 104% | [4]; 10 µM unless noted 107% and 108% | [5]; 10 µM unless noted 102% and 98.7% | [6]; 10 µM unless noted 99.9% and 93.2% | [7]; 10 µM unless noted 101% and 104% | [8]; 10 µM unless noted 96.3% and 96.5% | [9]; 10 µM unless noted 102% and 99.6% | [10]; 10 µM unless noted 107% and 110%

O=C(NC(CSSCC(NC(=O)OCc1ccccc1)C(=O)O)C(=O)O)OCc1ccccc1 (centres undefined)
inactive: [1]; 10 µM unless noted 90.9% and 98.4% | [2]; 10 µM unless noted 92.7% and 96% | [3]; 10 µM unless noted 78.4% and 90.8% | [4]; 10 µM unless noted 93.2% and 104% | [5]; 10 µM unless noted 84.2% and 97.5% | [6]; 10 µM unless noted 90.5% and 73.1% | [7]; 10 µM unless noted 90% and 102% | [8]; 10 µM unless noted 91.5% and 102% | [9]; 10 µM unless noted 103% and 95% | [10]; 10 µM unless noted 96.6% and 104%

Cc1cc(Cl)nc(Nc2ccccc2)n1
inactive: [1]; 10 µM unless noted 97.4% | [2]; 10 µM unless noted 104% | [3]; 10 µM unless noted 96.2% | [4]; 10 µM unless noted 103% | [5]; 10 µM unless noted 98.7% | [6]; 10 µM unless noted 96.8% | [7]; 10 µM unless noted 97.2% | [8]; 10 µM unless noted 90.2% | [9]; 10 µM unless noted 97% | [10]; 10 µM unless noted 109%

Nc1ccc2ccc(NS(=O)(=O)N3CCCCC3)cc2c1
active: [2]; 10 µM unless noted 4.34%
inactive: [1]; 10 µM unless noted 18.6% | [3]; 10 µM unless noted 30.1% | [4]; 10 µM unless noted 40.3% | [5]; 10 µM unless noted 23.3% | [6]; 10 µM unless noted 43.6% | [7]; 10 µM unless noted 25.3% | [8]; 10 µM unless noted 16.7% | [9]; 10 µM unless noted 46.6% | [10]; 10 µM unless noted 55.8%

O=C(O)c1ccc2c3ccc(C(=O)O)c4c(C(=O)O)ccc(c5ccc(C(=O)O)c1c25)c43
inactive: [1]; 10 µM unless noted 108% | [2]; 10 µM unless noted 111% | [3]; 10 µM unless noted 85.4% | [4]; 10 µM unless noted 96.8% | [5]; 10 µM unless noted 106% | [6]; 10 µM unless noted 101% | [7]; 10 µM unless noted 102% | [8]; 10 µM unless noted 90.9% | [9]; 10 µM unless noted 92.7% | [10]; 10 µM unless noted 112%

Nc1ccccc1SC(CC(=O)c1ccccc1)c1cccc([N+](=O)[O-])c1 (centres undefined)
inactive: [1]; 10 µM unless noted 66.3% and 49.4% | [2]; 10 µM unless noted 11.5% and 30.2% | [3]; 10 µM unless noted 74.9% and 78.1% | [4]; 10 µM unless noted 89.8% | [5]; 10 µM unless noted 57.5% and 61.1% | [6]; 10 µM unless noted 75% and 71.6% | [7]; 10 µM unless noted 96.3% | [8]; 10 µM unless noted 85.5% and 94% | [9]; 10 µM unless noted 33.5% and 10.9% | [10]; 10 µM unless noted 96% and 102%

COc1cc(C2c3cc4c(cc3C(OC(=O)C[n+]3ccccc3)C3COC(=O)C23)OCO4)cc(OC)c1OC (centres undefined)
active: [1]; 10 µM unless noted 4.19% | [2]; 10 µM unless noted 4.68% | [5]; 10 µM unless noted 2.86% | [7]; 10 µM unless noted -32.5%
inactive: [3]; 10 µM unless noted 48.3% | [4]; 10 µM unless noted 27.5% | [6]; 10 µM unless noted 35% | [8]; 10 µM unless noted 15.9% | [9]; 10 µM unless noted 12.7% | [10]; 10 µM unless noted 61.6%

O=[N+]([O-])c1ccc(NC(c2ccccc2)c2ccc3cccnc3c2O)cc1 (centres undefined)
active: [7]; 10 µM unless noted -1.02% | [8]; 10 µM unless noted -4.08% | [9]; 10 µM unless noted 9.64%
inactive: [1]; 10 µM unless noted 32.5% | [2]; 10 µM unless noted 26% | [3]; 10 µM unless noted 47.3% | [4]; 10 µM unless noted 21.2% | [5]; 10 µM unless noted 12.3% | [6]; 10 µM unless noted 30.3% | [10]; 10 µM unless noted 27.7%

O=c1[nH]nnc2cc(Cl)ccc12
inactive: [1]; 10 µM unless noted 93.9% and 104% | [2]; 10 µM unless noted 109% and 129% | [3]; 10 µM unless noted 87.1% and 83% | [4]; 10 µM unless noted 104% and 103% | [5]; 10 µM unless noted 97.3% and 93.8% | [6]; 10 µM unless noted 103% and 90.7% | [7]; 10 µM unless noted 100% | [8]; 10 µM unless noted 99.8% and 101% | [9]; 10 µM unless noted 101% | [10]; 10 µM unless noted 117% and 109%

COc1cc(Cl)ccc1C
inactive: [1]; 10 µM unless noted 14.3% | [2]; 10 µM unless noted 27.1% | [3]; 10 µM unless noted 110% | [4]; 10 µM unless noted 79% | [5]; 10 µM unless noted 78% | [6]; 10 µM unless noted 74.1% | [7]; 10 µM unless noted 96.3% | [8]; 10 µM unless noted 66.4% | [9]; 10 µM unless noted 77.1% | [10]; 10 µM unless noted 112%

O=C(O)/C=C/C=C/c1ccccc1
inactive: [1]; 10 µM unless noted 102% and 108% | [2]; 10 µM unless noted 100% and 103% | [3]; 10 µM unless noted 103% and 98.4% | [4]; 10 µM unless noted 97.1% and 100% | [5]; 10 µM unless noted 106% and 96.9% | [6]; 10 µM unless noted 97.4% and 101% | [7]; 10 µM unless noted 102% and 94.7% | [8]; 10 µM unless noted 96.1% and 102% | [9]; 10 µM unless noted 99.3% and 97.9% | [10]; 10 µM unless noted 103% and 109%

S=c1nn[nH]n1C1CCCCC1
inactive: [1]; 10 µM unless noted 115% | [2]; 10 µM unless noted 116% | [3]; 10 µM unless noted 95.2% | [4]; 10 µM unless noted 111% | [5]; 10 µM unless noted 102% | [6]; 10 µM unless noted 101% | [7]; 10 µM unless noted 105% | [8]; 10 µM unless noted 113% | [9]; 10 µM unless noted 111% | [10]; 10 µM unless noted 117%

CCN(CC)CCNC(=O)c1ccc(NCN2C(=O)NC(c3ccccc3)(c3ccccc3)C2=O)cc1
inactive: [1]; 10 µM unless noted 113% and 105% | [2]; 10 µM unless noted 108% and 112% | [3]; 10 µM unless noted 103% and 97.1% | [4]; 10 µM unless noted 109% and 105% | [5]; 10 µM unless noted 95.2% and 102% | [6]; 10 µM unless noted 97.6% and 93% | [7]; 10 µM unless noted 101% and 109% | [8]; 10 µM unless noted 104% and 97% | [9]; 10 µM unless noted 95.1% and 97.6% | [10]; 10 µM unless noted 117%
